We go through 5 compounds from PubChem BioAssay.

A short description of test [1]: Wnt pathway potentiators raising nuclear beta-catenin – imaging, WNT3A-conditioned medium, mouse C2C12, NPC library, primary screen (AID 1117326; in the data active = nuclear beta-catenin stimulation mostly above about 4.2%, no sharp cut-off; inactive = mostly below about 10%). The conditions noted are these: stronger effect = higher value.
Test [2] can be described thus: stimulators of insulin release from INS-1E, primary screen, cell-based, 5 mM glucose, NPC library (AID 1117329). The note with it: rat INS-1E insulin secretion, at 10 µM, stronger effect = higher value.
Test [3] is described as follows: growth inhibition of GSK3B-pretreated HCT116 cells – cell-based, CellTiter-Glo, 0.2 to 20 µM (AID 1117336;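 active = compounds lowering colon cancer cell viability after pretreatment blocking the GSK3B kinase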). The note with it: HCT116 viability after GSK3B inhibitor, at 20 µM, stronger effect = higher value.
The nature of test [4]: inhibition of endothelial tube formation, primary screen, imaging, VEGF stimulated, CD31 staining, tube area, NPC library (AID 1117340;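 active = compound that reduces growth-factor-driven endothelial tube area in a mixed cell culture, no cutoff stated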). The note with it: VEGF-stimulated ADSC/ECFC co-culture, at 10 µM, stronger effect = higher value.
Test [5] in a line: GLP1 release stimulators, primary, NCI-H716, NPC library (AID 1117341;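 active = compound raises GLP1 secretion from the human gut endocrine cells, with no numeric limit stated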). The note with it: NCI-H716 cells, at 10 µM, stronger effect = higher value.
Test [6] is described as follows: HCT116 colon cancer cell growth inhibition, primary screen, CellTiter-Glo luminescence, NPC library (AID 1117342;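 active = compounds that lower survival of HCT116 colon cancer cells in the luminescence readout, no numeric limit stated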). The note with it: at 20 µM (top of the series).
A short description of test [7]: reduced SW480 viability measured with CellTiter-Glo, NPC library, primary (AID 1117343;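 active = compounds that lower viability of the colon cancer cells in the luminescence readout, with no numeric limit stated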). The note with it: CellTiter-Glo luminescence; at 20 µM (top of the series).
Test [8] is described as follows: NPC library primary testing for decreased DLD-1 cell viability via CellTiter-Glo (AID 1117346;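 active = compounds that lower survival of DLD-1 colon cancer cells in the luminescence readout, no cutoff given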). The conditions noted are these: DLD-1 viability, CellTiter-Glo luminescence; at 20 µM (top of the series).
The nature of test [9]: blockers of polyQ-driven CASP3 activation – cell-based (AID 1583). The note with it: polyglutamine-induced caspase-3 activation, cell assay; stronger effect = higher value;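 tested at 10 µM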.
Test [10] in a line: yeast 75Q aggregation reduction – 75Q-TubU reporter (AID 1593). The conditions noted are these: Yeast 75Q polyglutamine aggregation reporter.
The nature of test [11]: restoration of touch response, mutant HTT neurons – whole organism, C. elegans mechanosensory neurons, N-terminal huntingtin (AID 1599). The conditions noted are these: C. elegans polyQ-huntingtin mechanosensory neurons, stronger effect = higher value.
Test [12] is described as follows: blockers of cytochrome c efflux from mitochondria – biochemical, purified mitochondria (AID 1603).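 Also: mouse liver mitochondria challenged with calcium chloride; signal normalized to the plate average as 100%.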 The note with it: stronger effect = lower value.
Test [13] can be described thus: polyglutamine aggregate formation blockers (AID 1604). The conditions noted are these: polyglutamine-induced protein aggregation inhibition assay; stronger effect = higher value; tested at 2.5 µM.
Test [14] deals with 6-phosphogluconate dehydrogenase, decarboxylating (Homo sapiens) (UniProt P52209). In words: inhibition of human phosphogluconate dehydrogenase – biochemical, recombinant enzyme, NADPH absorbance, primary screen (AID 1159550;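 active = at least 20% inhibition of 6-phosphogluconate dehydrogenase activity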). The conditions noted are these: recombinant 6PGD, NADPH absorbance 341 nm; at 10 µM; stronger effect = higher value.
Sequence of 6-phosphogluconate dehydrogenase, decarboxylating (Homo sapiens) (P52209 whole entry, looked up): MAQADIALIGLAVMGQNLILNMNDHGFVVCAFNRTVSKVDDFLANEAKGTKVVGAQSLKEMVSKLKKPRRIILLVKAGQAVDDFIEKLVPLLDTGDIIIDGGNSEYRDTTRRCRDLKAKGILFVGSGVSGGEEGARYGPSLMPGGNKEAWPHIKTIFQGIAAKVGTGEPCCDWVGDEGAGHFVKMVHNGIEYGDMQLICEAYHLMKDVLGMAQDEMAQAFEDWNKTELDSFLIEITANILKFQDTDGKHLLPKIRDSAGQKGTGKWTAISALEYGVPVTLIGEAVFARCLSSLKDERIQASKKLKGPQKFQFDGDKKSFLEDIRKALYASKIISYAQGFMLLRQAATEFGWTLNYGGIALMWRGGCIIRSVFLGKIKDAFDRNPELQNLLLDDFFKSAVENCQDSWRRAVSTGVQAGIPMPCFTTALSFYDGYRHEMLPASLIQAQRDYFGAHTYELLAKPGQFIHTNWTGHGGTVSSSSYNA
A short description of test [15]: EMT-state selective cytotoxicity in co-culture – imaging, PC-3E GFP, TEM4-18 mCherry, primary screen (AID 1345086;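 active = compounds killing one labelled cell type while sparing the other, by normalised counts and ratio limits, not self-fluorescent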;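 as to all read-outs here: cells exposed to compound for 72 h before imaging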;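 as to red/green cell ratio (normalised): normalised mesenchymal count divided by normalised epithelial count so high means epithelial killing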). The conditions noted are these: PC-3E GFP / TEM4-18 mCherry co-culture, imaging cell counts, at 1 µM; for red/green cell ratio (normalised): actives lie on both sides, counts scaled to control wells, 1 = unselective.
A short description of test [16]: MELAS cybrid and Rieske KO viability enhancers – cell-based, MELAS cybrids, Rieske KO mouse fibroblasts, CellTiter-Glo, primary screen (AID 1508586;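 active = mean z-score across replicates of 1.96 or higher in either the MELAS or the Rieske mutant cell line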;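 also: z relative to plate mean and SD of compound and empty wells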). The note with it: low glucose.
In test [17] the target is NAD(+) hydrolase SARM1 (Homo sapiens) (UniProt Q6SZW1). Nature of the test: blocking NAD cleavage by SARM1 SAM-TIR – cell lysate, NAD-Glo luminescence (AID 1508614;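 active = compound whose remaining NAD level is above about 45 nM, limit read from the data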;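 also: higher remaining NAD means stronger inhibition of SARM1 NADase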). The note with it: SAM-TIR HEK293T lysate NADase, at 1 µM, stronger effect = higher value.
Sequence of NAD(+) hydrolase SARM1 (Homo sapiens) (Q6SZW1 whole entry, looked up, the tested form may be a part): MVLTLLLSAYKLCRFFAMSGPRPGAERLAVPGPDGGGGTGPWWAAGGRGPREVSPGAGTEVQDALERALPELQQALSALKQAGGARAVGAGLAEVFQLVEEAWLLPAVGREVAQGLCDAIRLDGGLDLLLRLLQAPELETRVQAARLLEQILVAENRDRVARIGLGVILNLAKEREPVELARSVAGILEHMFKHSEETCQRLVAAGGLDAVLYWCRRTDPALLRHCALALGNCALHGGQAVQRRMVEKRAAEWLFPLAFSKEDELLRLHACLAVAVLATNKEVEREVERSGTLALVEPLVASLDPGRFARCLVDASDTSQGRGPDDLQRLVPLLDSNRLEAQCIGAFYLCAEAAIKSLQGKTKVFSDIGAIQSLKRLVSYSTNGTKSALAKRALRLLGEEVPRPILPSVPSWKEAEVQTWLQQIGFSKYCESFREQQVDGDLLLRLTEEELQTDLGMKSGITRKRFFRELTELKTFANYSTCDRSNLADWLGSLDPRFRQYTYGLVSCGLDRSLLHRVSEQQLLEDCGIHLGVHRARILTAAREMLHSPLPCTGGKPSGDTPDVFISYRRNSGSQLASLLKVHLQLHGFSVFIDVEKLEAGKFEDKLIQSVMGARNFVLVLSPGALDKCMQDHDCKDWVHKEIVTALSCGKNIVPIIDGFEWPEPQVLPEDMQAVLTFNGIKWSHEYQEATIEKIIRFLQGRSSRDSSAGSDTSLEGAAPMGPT
The target in test [18] is Mitogen-activated protein kinase 7 (Homo sapiens) (UniProt Q13164). In words: Gal4-ERK5 driven luciferase induction – cell-based, HTS, primary screen (AID 1508626;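 active = luciferase signal above three times the same-plate solvent-only control wells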;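 also: luciferase driven by Gal4-ERK5 fusion binding five Gal4 sites before minimal TATA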). The conditions noted are these: HeLa Gal4-ERK5 transactivation, 18 h, at 5 µM, stronger effect = higher value.
Sequence of Mitogen-activated protein kinase 7 (Homo sapiens) (Q13164 whole entry, looked up, the tested form may be a part): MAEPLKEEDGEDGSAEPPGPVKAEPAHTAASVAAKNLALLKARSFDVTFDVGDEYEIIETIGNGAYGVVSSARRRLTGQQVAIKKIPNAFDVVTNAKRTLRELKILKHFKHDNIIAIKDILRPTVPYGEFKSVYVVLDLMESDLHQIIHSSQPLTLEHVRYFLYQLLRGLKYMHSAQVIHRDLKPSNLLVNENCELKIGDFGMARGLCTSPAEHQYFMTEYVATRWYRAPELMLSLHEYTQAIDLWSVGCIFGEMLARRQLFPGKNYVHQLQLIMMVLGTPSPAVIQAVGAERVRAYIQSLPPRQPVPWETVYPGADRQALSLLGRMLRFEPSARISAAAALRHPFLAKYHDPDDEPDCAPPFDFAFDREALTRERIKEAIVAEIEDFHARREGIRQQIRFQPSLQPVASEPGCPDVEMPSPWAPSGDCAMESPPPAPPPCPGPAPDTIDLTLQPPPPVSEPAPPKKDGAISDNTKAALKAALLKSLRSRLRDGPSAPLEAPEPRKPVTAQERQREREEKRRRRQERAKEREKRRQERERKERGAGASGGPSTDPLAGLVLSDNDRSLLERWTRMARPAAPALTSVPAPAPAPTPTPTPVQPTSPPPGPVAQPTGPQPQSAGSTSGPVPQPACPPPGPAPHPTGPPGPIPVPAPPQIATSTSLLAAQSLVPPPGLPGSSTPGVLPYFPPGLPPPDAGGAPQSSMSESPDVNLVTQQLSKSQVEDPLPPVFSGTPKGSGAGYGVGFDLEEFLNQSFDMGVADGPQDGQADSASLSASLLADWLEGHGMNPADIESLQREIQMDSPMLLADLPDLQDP
Where [19] appears, read: measured here: epithelial PC-3E GFP cell survival.
Setting [20] is: measured here: mesenchymal TEM4-18 mCherry cell survival.

Molecules are shown by their SMILES. “And” between values parts separate entries of the source, which are not always exact repeats. Equal values may be shown once. For part of these data: Potency and affinity values are given separately. The source made the active and inactive calls.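 The calls were made as follows, unless noted: active = compound raises insulin release from rat beta cells at 5 mM glucose, no numeric limit stated; inactive = the rest.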

For the compound `OC1(c2ccccc2)CCNCC1`, the nuclear beta-catenin stimulation is 0.2% (inactive) in test [1] (at 10 µM) and 0.6% in test [1] (stimulation, at 2 µM). Moreover, in test [2], the insulin secretion stimulation is -0.5% (inactive). Further, in test [3], the viability decrease is 6% (inactive). In [4], the tube area decrease is -1% (inactive). In test [5], the GLP1 secretion stimulation was 6.9% (inactive). Also, the inhibition of viability in test [6] was 12.8% (inactive). Besides, the viability decrease (inhibition) was 5.3% (inactive) in test [7] and 11.1% (inactive) in test [8].
Turning to `CCOC(=O)c1ccc(O)c(O)c1`, the nuclear beta-catenin stimulation in test [1] (at 10 µM) was 4.9% (inactive); in [1] (stimulation, at 2 µM) it was 3.4%. Further, in test [2], the insulin secretion stimulation is 4% (inactive). In [3], the viability decrease is 88.4% (active). The tube area decrease in test [4] was 24% (inactive). Further, the GLP1 secretion stimulation in test [5] is -0.3% (inactive). Further, in [6], the inhibition of viability was 63.9% (active). Besides, the viability decrease (inhibition) is 77.7% (active) in test [7] and 56.4% (active) in test [8].
As to `COc1ccc(CCC(C)=O)cc1`, the nuclear beta-catenin stimulation was 0.1% (inactive) in test [1] (at 10 µM) and 2.7% in [1] (stimulation, at 2 µM). Also, in test [2], the insulin secretion stimulation is 0.3% (inactive). In test [3], the viability decrease was -3.4% (inactive). Besides, the tube area decrease in [4] was -21% (inactive). Further, in test [5], the GLP1 secretion stimulation was -3.2% (inactive). Also, the inhibition of viability in test [6] is -0.8% (inactive). Further, the viability decrease (inhibition) is -0.7% (inactive) in test [7] and -19.4% (inactive) in test [8].
Consider `CN1C(C(=O)Nc2ccccn2)=C(O)c2ccccc2S1(=O)=O`, for which the inhibition in test [9] was -2.37%; in [14], 7.63% (inactive). In addition, the score in test [10] was 0.27. The same compound registered a rescue above control in [11] of 9.46. Besides, the cytochrome c release ratio in test [12] was found to be 1.16. In addition, the inhibition of aggregation in test [13] stood at 83.1%. Besides, the nuclear beta-catenin stimulation in test [1] (at 10 µM) is 6.3% (inactive); in [1] (stimulation, at 2 µM) it was 0.5%. For the same compound, the insulin secretion stimulation in test [2] was -2.9% (inactive). Also, in [3], the viability decrease was -12.7% (inactive). Also, the tube area decrease in test [4] was 3.1% (inactive). The GLP1 secretion stimulation in test [5] was 1.4% (inactive). For the same compound, in [6], the inhibition of viability was -10.9% (inactive). The viability decrease (inhibition) was 15.6% (inactive) in test [7] and 12.8% (inactive) in test [8]. Further, the red/green cell ratio (normalised) in [15] was 1.3 (inactive). The normalised cell number in [15] (setting [19]) was 0.96; in test [15] (setting [20]) it was 1.24. The z-score in [16] (MELAS cybrid survival, CellTiter-Glo 48 h, stronger effect = higher value) is -0.176 (inactive) and -0.255 (inactive) and -0.0452 (inactive); in test [16] (Rieske KO mouse fibroblast survival, CellTiter-Glo 72 h) it was 0.725 and -0.177 and -0.896. For the same compound, in [17], the remaining NAD was 10 nM (inactive). Besides, the luciferase signal in test [18] was 56 AU (inactive).
`Oc1ccc(/C=C/c2cc(O)cc(O)c2)cc1`: the nuclear beta-catenin stimulation in test [1] (at 10 µM) was 2.4% (inactive); in [1] (stimulation, at 2 µM), 2.2%. In addition, in [2], the insulin secretion stimulation was 0.1% (inactive). Besides, the viability decrease in [3] was 19% (inactive). The tube area decrease in [4] is 56.1% (active). Further, in test [5], the GLP1 secretion stimulation was 2.9% (inactive). In [6], the inhibition of viability was 65% (active). The viability decrease (inhibition) in [7] is 75.5% (active); in test [8], 35.3% (inactive). For the same compound, in test [14], the inhibition was 0.743% (inactive). Further, in [15], the red/green cell ratio (normalised) is 1.06 (inactive). Moreover, the normalised cell number in test [15] (setting [19]) was found to be 0.97; in test [15] (setting [20]), 1.04. The luciferase signal in test [18] was 84 AU (inactive).
